Screening results: PubChem, several laboratories
An excerpt weighted towards active compounds, which were near 1.5% of everything screened.
CRFBP-R2 block = CRF-BP/CRF-R2 complex antagonism; HEK293 CRF-R2/CRF-BP, CRF-induced calcium fluorescence; inhibition, % at 11.8 µM; AID 588475; 350,000 tested, 0.59% active;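 active = inhibition of the ligand-induced calcium signal above about 50% at the single tested concentration, limit read from the data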
CRFBP-R2 agonist = CRF-BP/CRF-R2 complex agonism. 350,000 tested, 0.46% active. HEK293 CRF-R2/CRF-BP, calcium dye fluorescence (FLIPR); percent of saturating CRF peptide response. AID 588473. activation, % at 13.2 µM;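 active = activation of at least 50%, plus an integration ratio under a set limit after plate pattern correction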;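 also: plate controls were neutral control wells without compound for no effect and CRF at EC100 for full effect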
RTF Ca sens inh = cardiac RTF calcium desensitization | 340,000 tested, 0.12% active | inhibition, % at 7.15 µM | AID 493244 | IANBD-labeled cardiac RTF, Ca2+ fluorescence;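 active = inhibition above the mean inhibition of all tested compounds plus 3 SD, cut at about 17% in these data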;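 also: assay run at fixed EC70 calcium of 1.6 mM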
IDE act = IDE (human) activation, cell-based. HEK cells, FAbeta-B cleavage, fluorescence polarization; 0% vehicle, 100% cell-free pure enzyme wells. P14735. activation, % at 5.96 µM. AID 493087. 340,000 tested, 0.073% active;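 active = activation above the mean of all tested compounds plus 3 SD, set per screening campaign, cut at about 17% in these data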
cardiac RTF act = increases calcium sensitivity of human cardiac regulated thin filaments; P19429+P45379; IANBD-labeled TnC RTF fluorescence at EC20 calcium; 0% EC20 calcium, 100% full calcium; activation, % at 7.2 µM; 340,000 tested, 0.24% active; AID 493008;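 active = activation above the mean over all tested compounds plus 3 SD, cut at about 30% in these data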;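 also: rise in fluorescence read as greater calcium sensitivity of cardiac thin filaments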
IDE inh = cellular human IDE inhibition; HEK cells, FAbetaB cleavage, fluorescence polarization; 320,000 tested, 0.41% active; inhibition, % at 5.59 µM;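 active = percent inhibition above the average of all tested compounds plus 3 SD, set per screening campaign, cut at about 16% in these data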;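 also: IDE supplied by intact live HEK cells; FP after avidin binding of uncleaved biotin substrate so inhibition keeps polarization high; 0% = DMSO wells and 100% = 60 µM reference IDE inhibitor Ii1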
Numbers without * were called inactive; i = inactive; / = no result given; + = active, no number.

SMILES | CRFBP-R2 block | CRFBP-R2 agonist | RTF Ca sens inh | IDE act | cardiac RTF act | IDE inh
CCCCCCCNC1=CC(=O)CC(c2ccccc2)C1 (centres undefined) | 15 | -3 | 2 | 0 | 5 | 2
COc1cc(/C=C(\C#N)c2nc3c(s2)CCCC3)ccc1O | / | / | / | / | / | 146*
c1ccc(SCCc2ccncc2)cc1 | -2 | 2 | 1 | 0 | -2 | 0
O=C(Nc1cccnc1)c1ccc(-c2ccc(Cl)cc2)o1 | 57* | -1 | -3 | -1 | 3 | 5
O=S(=O)(CCN1CCCCC1)CCS(=O)(=O)CCN1CCCCC1 | 8 | 0 | 3 | 1 | -1 | /
Cc1ccc(-n2c(SCC(=O)N3CCOCC3)nnc2-c2cccnc2)cc1 | -10 | 1 | -10 | -2 | -7 | 8
O=C(NCCC(=O)N1CCN(c2ccccn2)CC1)c1ccc(Br)cc1 | -1 | -1 | -8 | 1 | 0 | 2
COc1ccc(CC(=O)Nc2sc3c(c2C(N)=O)CCCC3)cc1 | -3 | 0 | -1 | -1 | 3 | 1
CCCC1=C(C(=O)OCC)C(c2cccnc2)n2nc(C)nc2N1 (centres undefined) | 114* | 0 | -2 | 9 | -3 | -2
O=S(=O)(c1cc(F)ccc1F)N1CCN(C2CCCCC2)CC1 | 4 | -2 | -7 | 5 | 1 | -3
CCc1ccccc1NC(=O)NC(C)c1ccc2c(c1)OCO2 (centres undefined) | 61* | -3 | 0 | -2 | 5 | -1
COc1ccc(S(=O)(=O)Nc2cccc(S(=O)(=O)N(C)C)c2)cc1[N+](=O)[O-] | -10 | 0 | -5 | -1 | 4 | /
Cc1cc(C)nc(/N=C(\N)Nc2ccc(CC(=O)OC(C)C)cc2)n1 | -6 | 101* | -12 | 3 | -1 | -4
CN1CCC[C@@H]1CCNC(=O)c1cccc2c1C(=O)c1ccc(N3CCCC3)cc1S2(=O)=O | -8 | 14 | -28 | -7 | 18 | 2
O=C(OCC1OC(n2ccc(=O)[nH]c2=O)C2OC12)c1ccccc1 (centres undefined) | -6 | 0 | -1 | 0 | -6 | /
O=C(CN1C(=O)NC2(CCCCC2)C1=O)Nc1ccccc1N1CCCC1 | 3 | -1 | 1 | 7 | -5 | 1
Cc1cccc(/C=C2/S/C(=N/N=C3\CC4CCC3(C)C4(C)C)NC2=O)c1 (centres undefined) | 50* | 3 | -3 | -1 | 0 | 4
CCN1/C(=C/C(C)=C/c2sc3ccccc3[n+]2CC)Sc2ccccc21 | -16 | 1 | 2 | -15 | -2 | 12
C(=Cc1cnc2ccccc2n1)c1ccc2c(c1)OCO2 | -62 | 100* | / | / | / | /
Cc1nc(N/C(N)=N/S(=O)(=O)c2ccccc2)nc2ccccc12 | -4 | -1 | -2 | 3 | 0 | -3
O=C(Nc1ccc(C(=O)N2CCCC2)cc1)c1ccccc1F | 66* | 1 | -2 | 8 | 10 | -3
COc1ccc(CCNC(=O)C(=O)c2cn(CC(=O)N3CCCC3)c3ccccc23)cc1 | -2 | 0 | / | / | / | /
COc1ccc([N+](=O)[O-])cc1NC1CCN(C(=O)c2cccs2)CC1 | -4 | -3 | 2 | 4 | -6 | -4
Cc1ccc2[nH]c3c(NCc4ccccc4)ncnc3c2c1 | 10 | 11 | / | / | / | /
CCn1c(=O)c(C(=O)NNC(=O)c2ccccc2F)c(O)c2ccccc21 | 27 | 100* | 16 | 6 | 0 | 0
SMILES | CRFBP-R2 block | CRFBP-R2 agonist | RTF Ca sens inh | IDE act | cardiac RTF act | IDE inh
CCc1cc(Cn2nc(C(=O)O)cc2-c2ccccc2)on1 | 9 | -2 | -4 | 19* | -6 | 1
COc1ccccc1-n1cnnc1SCC(=O)NC1CCCCC1 | -6 | 0 | -6 | 6 | -2 | -2
O=C(O)c1cnn(-c2nc(-c3ccc(Cl)c(Cl)c3)cs2)c1C(F)(F)F | 50* | -2 | 2 | 1 | 1 | 0
c1ccc(C2CN3CCSC3=N2)cc1 (centres undefined) | 89* | -2 | 6 | -5 | 11 | 1
CCN(CC)S(=O)(=O)c1ccc(C(=O)OCCN2C(=O)c3cccc4c(N5CCOCC5)ccc(c34)C2=O)cc1 | -243 | 184* | -4 | 2 | 4 | 6
O=C(c1ccc([N+](=O)[O-])cc1)N(Cc1ccc(Cl)cc1)N1C(=O)CCCC1=O | -42 | 157* | 1 | -2 | -2 | 0
COc1ccc(C2CCCN2C(=O)Nc2ccc(C)c(C)c2)cc1OC (centres undefined) | 80* | -1 | -12 | -10 | -1 | -2
C(=Cc1nc2ccccc2o1)c1ccc2c(c1)OCO2 | -7 | 6 | / | / | / | /
CCOc1ccc(/C=N/NC(=O)CN2CCCCCCC2)cc1 | 57* | 4 | -9 | -1 | 7 | -5
CN(C(=O)COC(=O)CCc1nc2ccccc2c(=O)[nH]1)C1CCS(=O)(=O)C1 (centres undefined) | 53* | 1 | 2 | -1 | 5 | 0
CN(C(=O)C1CCCCC1)C1(C)CCS(=O)(=O)C1 (centres undefined) | -8 | 2 | -9 | 6 | -2 | -2
COc1ccc(/C=C2\Oc3cc(OCC(=O)N4CCC(C(=O)O)CC4)ccc3C2=O)c(OC)c1 | 3 | 2 | -37 | 29* | 28 | -15
Cc1ccc(S(=O)(=O)N(C)c2ccc3c(ncn3C)c2[N+](=O)[O-])cc1 | 0 | 0 | 6 | 1 | -2 | -1
O=C1CSC(=S)N1N=Cc1c(F)cccc1Cl | 29 | 55* | / | / | / | /
Cc1ccsc1C(=O)NN=C1CCCCCC1 | 11 | 3 | -9 | 7 | -2 | 0
N#Cc1cccc(NC(=O)CSc2ccc3c4c(cccc24)C(=O)c2ccccc2-3)c1 | -219 | 224* | -58 | -12 | 42* | 16
CC(NC(=O)Nc1ccc(Cl)cc1)c1ccc2c(c1)OCO2 (centres undefined) | 0 | -1 | 0 | 1 | -1 | 1
CCN(CC(=O)NCc1cccs1)C(=O)c1cccc(S(=O)(=O)N(CC)c2ccccc2)c1 | 1 | -1 | -7 | 1 | 2 | /
CC(C)CC(NC(=O)c1ccccc1)C(=O)N/N=C/c1ccco1 (centres undefined) | -128 | 178* | -3 | 2 | 1 | 2
COc1cccc(-c2cccc(NC(=O)C3CCN(CC4CCOC4)CC3)c2)c1 (centres undefined) | -4 | -1 | -11 | 3 | -4 | 3
COc1ccccc1C(=O)NNC1=C(C(=O)C(F)(F)F)CCC1 | 28 | 62* | 4 | 3 | -2 | -6
CC(=O)NC1=NN(C(C)=O)C(C)(c2ccccn2)S1 (centres undefined) | 52* | 7 | 6 | 8 | -3 | 1
NC(=O)c1ccc(NCCc2ccccc2)c([N+](=O)[O-])c1 | -5 | 0 | 2 | 7 | 3 | -2
CCCN1C(=O)/C(=C/c2c(NCCCOCC)nc3c(C)cccn3c2=O)SC1=S | -173 | 113* | -7 | 2 | 4 | /
CCOC(=O)c1ccccc1-n1nnnc1C | 9 | -2 | 7 | 5 | 124* | -6
